A short description of assay [1]: qHTS assay to identify small molecule antagonists of the estrogen receptor alpha (ER-alpha) signaling pathway using the BG1 cell line in the presence of 0.1 nM 17-beta-estradiol - cell viability counter screen (AID 1259241). Also: nearly all actives have a fitted effect of over 40% in size. The method in brief: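 Viability in VM7Luc4E2 cells after 22 hr compound exposure under 0.1 nM 17beta-estradiol stimulation, by CellTiter-Fluor.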
(In qHTS, concentration-response curves come from the screen itself.)

Assay [2] is described as follows: qHTS assay to identify small molecule antagonists of the androgen receptor (AR) signaling pathway using the MDA cell line in the presence of 0.5 nM R1881 - cell viability counter screen (AID 1259242). Also: nearly all actives have a fitted effect of over 45% in size. The method in brief:
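MDA-kb2 cells (human breast carcinoma, stably carrying MMTV-luciferase reporter) were exposed to compounds with 0.5 nM R1881 (final) for 16 hr at 37C, 0% CO2; viability then read as live-cell protease fluorescence (CellTiter-Fluor, 30 min) in the same wells.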

Assay [3] addresses Estrogen receptor (Homo sapiens) (UniProt P03372). Briefly: qHTS assay to identify small molecule antagonists of the estrogen receptor alpha (ER-alpha) signaling pathway using the BG1 cell line in the presence of 0.1 nM 17-beta-estradiol (AID 1259244). Also: nearly all actives have a fitted effect of over 50% in size. Put shortly: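 VM7Luc4E2 cells (endogenous full-length ER-alpha, stable 4xERE-luciferase) were grown 5 days in phenol red-free medium with charcoal-stripped FBS, then exposed 22 h at 37C to compounds plus 0.1 nM (final) 17beta-estradiol; ONE-Glo luminescence read-out.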

Assay [4] in a line: qHTS assay to identify small molecule HDAC inhibitors (AID 1259364). Also: top concentration of the series differs between compounds; nearly all actives have a fitted effect of over 45% in size. Put shortly:
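Wild-type HCT-116 cells were plated overnight, exposed to compounds for 2 h at 37 °C, then given HDAC-Glo class I/II luminogenic reagent for 30 min at room temperature before luminescence was read.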

Assay [5] can be described thus: qHTS assay to identify small molecule HDAC inhibitors - cell viability counter screen (AID 1259365). Also: series mostly up to about 92 µM; nearly all actives have a fitted effect of over 50% in size. Put shortly:
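Cytotoxicity was gauged in wild-type HCT-116 cells after a brief 2hr treatment with DMSO-dissolved compounds at 37C and 5% CO2, using CellTiter-Glo luminescence developed for 30min at room temperature.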

Assay [6] in a line: qHTS assay to identify small molecule agonists of the sonic hedgehog signaling (Shh) pathway - cell viability counter screen (AID 1259366). Also: nearly all actives have a fitted effect of over 50% in size. The method in brief:
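Stable Gli1-Luc NIH/3T3 clone, 2,000 cells/well. Compound exposure 24hr at 37C. Read-out: CellTiter-Fluor fluorescence.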

Assay [7] can be described thus: qHTS assay to identify small molecule antagonists of the sonic hedgehog signaling (Shh) pathway - cell viability counter screen (AID 1259367). Also: nearly all actives have a fitted effect of over 55% in size. The method in brief: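 Seed 3T3 Gli1-Luc cells at 2,000 per well; incubate 4 hr; add compound in DMSO, then conditioned medium; incubate at 37C with 5% CO2; add CellTiter-Fluor after 23 hr; read fluorescence 1 hr later.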
A short description of assay [8]: qHTS assay to identify small molecule agonists of the sonic hedgehog signaling (Shh) pathway (AID 1259368; calls by dose curve; also: series mostly up to about 92 µM; nearly all actives have a fitted effect of over 15% in size). The method in brief: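 NIH/3T3-derived 3T3Gli1-Luc cells carrying a stably integrated Gli1 response element–firefly luciferase reporter were plated, left 4 hr at 37 C, then given compounds in DMSO for 24 hr. Luminescence was read 30 min after adding luciferase reagent.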

The nature of assay [9]: qHTS assay to identify small molecule antagonists of the sonic hedgehog signaling (Shh) pathway (AID 1259369; calls by dose curve; also: nearly all actives have a fitted effect of over 45% in size). Put shortly:
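NIH/3T3-derived 3T3Gli1-Luc cells with stably integrated Gli1-Luc reporter were preincubated 4hr at 37 C, then given compounds in DMSO plus Shh conditioned medium and incubated 24hr. Firefly luciferase luminescence read after 30min reagent at room temperature.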

Assay [10] has as its target Estrogen receptor beta (Homo sapiens) (UniProt Q92731). Put plainly: qHTS assay to identify small molecule antagonists of the estrogen receptor beta (ER-beta) signaling pathway (AID 1259378; active = well fitted inhibition curve with a large enough effect in the signal ratio in the repeat runs, not every such curve was filed as active; the % refers to the signal ratio). Put shortly: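 ER-beta-UAS-bla HEK293T cells in 2% charcoal-stripped FBS medium treated with compound plus 1nM final 17-beta-estradiol for 16 hr at 37C. Beta-lactamase reporter read by FRET substrate fluorescence after 2 hours at room temperature.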

The nature of assay [11]: qHTS assay to identify small molecule agonists of the androgen receptor (AR) signaling pathway in the presence of an antagonist - cell viability counter screen (AID 1259379). Also: series mostly up to about 92 µM; nearly all actives have a fitted effect of over 25% in size. Put shortly:
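MDA-kb2 human breast carcinoma cells (stable MMTV-luciferase, AR/GR responsive) were seeded 3,000 cells/well, pre-incubated 5 hr at 37C without CO2, then given 3.0uM nilutamide and compounds at 15 concentrations for 16 hr. Viability was read by CellTiter-Fluor fluorescence.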

Assay [12] in a line: qHTS assay to identify small molecule agonists of the estrogen receptor beta (ER-beta) signaling pathway - cell viability counter screen (AID 1259380). Also: nearly all actives have a fitted effect of over 30% in size. Put shortly:
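ER-beta-UAS-bla HEK293T cells in medium with 2% charcoal-stripped FBS were preincubated 6 hr at 37C, dosed with compound in DMSO for 16 hr, then after the bla read, CellTiter-Glo was added for 30 min at room temperature; luminescence recorded.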

Assay [13] in a line: qHTS assay to identify small molecule antagonists of the estrogen receptor beta (ER-beta) signaling pathway - cell viability counter screen (AID 1259382). Also: series mostly up to about 92 µM; nearly all actives have a fitted effect of over 55% in size. Put shortly:
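ER-beta-UAS-bla HEK293T cells (2,000/well, 2% charcoal-stripped FBS) were pre-incubated 6 hr at 37C, then given compound plus 1nM final 17-beta-estradiol for 16 hr. Viability was read in the same wells by CellTiter-Glo luminescence after 30 min at room temperature.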

The target in assay [14] is Estrogen receptor (Homo sapiens) (UniProt P03372). Put plainly: qHTS assay to identify small molecule agonists of the estrogen receptor alpha (ER-alpha) signaling pathway in the presence of an antagonist (AID 1259383; calls by dose curve; also: top concentration of the series differs between compounds; nearly all actives have a fitted effect of over 15% in size). The method in brief:
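VM7Luc4E2 cells (endogenous full-length ER-alpha, 4×ERE-luciferase) were precultured 5 days in phenol red-free medium with 10% charcoal-stripped FBS, given 10.0nM ICI-182,780 (final), then treated with compounds at 15 concentrations for 22hr at 37C; luminescence read with ONE-Glo.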

A short description of assay [15]: qHTS assay to identify small molecule agonists or antagonists of the thyroid stimulating hormone receptor (TSHR) signaling pathway - wild type cell line counter screen (AID 1259384; calls by dose curve). Put shortly:
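Wild-type Hek293 cells, 800/well, 18 h at 37C, then compound with Ro20-1724 for 30 min RT. cAMP by HTRF (cAMP-d2/anti-cAMP cryptate), 1 h RT, fluorescence read. 15 concentrations, triplicates.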

The target of assay [16] is Thyrotropin receptor (Homo sapiens) (UniProt P16473). Briefly: qHTS assay to identify small molecule antagonists of the thyroid stimulating hormone receptor (TSHR) signaling pathway (AID 1259385; calls by dose curve; also: nearly all actives have a fitted effect of over 20% in size; also: potency is read from the fitted curve at half-maximal effect). Put shortly: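 TSHR-HEK293 cells (800/well) plated 18 h, then compounds with Ro20-1724 and TSH at 1.5 ng/mL final, 30 min at room temperature. cAMP quantified by HTRF (cAMP-d2/anti-cAMP-cryptate, 1 h); 15 concentrations in triplicate.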

For assay [17], the target named is Estrogen receptor beta (Homo sapiens) (UniProt Q92731). Put plainly: qHTS assay to identify small molecule agonists of the estrogen receptor beta (ER-beta) signaling pathway (AID 1259377; active = well fitted activation curve with a large enough effect in the signal ratio in the repeat runs, not every such curve was filed as active; the % refers to the signal ratio). The method in brief:
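Measured by fluorescence intensity from a B/G FRET beta-lactamase substrate (2 h, room temperature) in ER-beta-UAS-bla HEK293T cells treated with DMSO-dissolved compounds for 16 hr at 37C and 5% CO2.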

Assay [18] in a line: qHTS assay to identify small molecule phospholipidosis (PLD) inducers (AID 1259344; active = well fitted curve in the direction sought with a large enough effect; an effect the other way counts as inactive or inconclusive). The method in brief: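 Quantitative HTS in HepG2: compound plus LipidTOX Red dye for 24 h, paraformaldehyde fixation with Hoechst 33342, widefield high-content imaging; amiodarone as positive and DMSO as negative control.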

Unmarked numbers belong to inactive results. Records with an inconclusive call do not appear. Calls of active or inactive are those of the source. Unless noted, calls follow the shape of the dose curve; as a rule, active = well fitted curve in the direction sought with a large enough effect in the repeat runs; inconclusive = weak or mixed curves; inactive = no such curve, though single readings can be large; an effect the other way counts as inactive or inconclusive.
% is scaled to controls: 0 for no effect and ±100 for the full control effect.

Chain of Estrogen receptor (Homo sapiens) (P03372 whole entry, looked up): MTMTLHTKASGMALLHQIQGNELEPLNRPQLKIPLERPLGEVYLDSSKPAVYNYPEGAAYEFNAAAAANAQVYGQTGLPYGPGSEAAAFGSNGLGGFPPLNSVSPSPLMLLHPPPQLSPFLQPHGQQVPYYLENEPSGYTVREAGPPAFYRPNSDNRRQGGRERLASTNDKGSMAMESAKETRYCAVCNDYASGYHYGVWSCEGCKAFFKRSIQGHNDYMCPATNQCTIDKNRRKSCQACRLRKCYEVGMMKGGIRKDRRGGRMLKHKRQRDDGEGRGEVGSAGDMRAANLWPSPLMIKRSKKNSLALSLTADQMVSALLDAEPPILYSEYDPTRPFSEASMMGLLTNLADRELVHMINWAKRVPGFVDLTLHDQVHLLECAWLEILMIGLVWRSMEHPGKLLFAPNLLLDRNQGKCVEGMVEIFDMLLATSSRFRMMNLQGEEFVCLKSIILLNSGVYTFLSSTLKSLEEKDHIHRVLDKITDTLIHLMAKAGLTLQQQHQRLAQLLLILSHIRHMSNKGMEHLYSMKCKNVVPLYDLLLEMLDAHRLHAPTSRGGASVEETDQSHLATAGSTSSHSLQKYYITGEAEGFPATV
Chain of Thyrotropin receptor (Homo sapiens) (P16473 whole entry, looked up): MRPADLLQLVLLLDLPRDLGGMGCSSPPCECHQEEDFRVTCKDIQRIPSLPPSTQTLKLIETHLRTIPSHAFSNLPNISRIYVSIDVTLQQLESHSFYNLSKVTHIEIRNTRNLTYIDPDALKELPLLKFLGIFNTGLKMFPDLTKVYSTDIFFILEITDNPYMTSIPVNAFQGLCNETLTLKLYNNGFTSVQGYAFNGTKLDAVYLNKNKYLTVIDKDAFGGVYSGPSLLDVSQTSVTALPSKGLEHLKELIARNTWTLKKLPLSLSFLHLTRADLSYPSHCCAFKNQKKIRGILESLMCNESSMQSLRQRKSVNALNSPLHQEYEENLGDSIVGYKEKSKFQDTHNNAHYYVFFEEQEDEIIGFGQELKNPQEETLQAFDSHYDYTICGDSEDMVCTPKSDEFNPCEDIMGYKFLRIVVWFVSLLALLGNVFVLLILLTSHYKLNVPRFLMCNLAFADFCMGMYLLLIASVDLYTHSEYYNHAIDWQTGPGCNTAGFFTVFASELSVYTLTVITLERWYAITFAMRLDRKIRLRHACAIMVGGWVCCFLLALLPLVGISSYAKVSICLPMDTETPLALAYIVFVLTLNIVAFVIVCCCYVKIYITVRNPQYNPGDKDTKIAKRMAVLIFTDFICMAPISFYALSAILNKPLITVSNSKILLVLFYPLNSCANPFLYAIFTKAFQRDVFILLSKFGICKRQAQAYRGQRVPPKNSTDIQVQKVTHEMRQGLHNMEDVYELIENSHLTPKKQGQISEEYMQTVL
Chain of Estrogen receptor beta (Homo sapiens) (Q92731 whole entry, looked up): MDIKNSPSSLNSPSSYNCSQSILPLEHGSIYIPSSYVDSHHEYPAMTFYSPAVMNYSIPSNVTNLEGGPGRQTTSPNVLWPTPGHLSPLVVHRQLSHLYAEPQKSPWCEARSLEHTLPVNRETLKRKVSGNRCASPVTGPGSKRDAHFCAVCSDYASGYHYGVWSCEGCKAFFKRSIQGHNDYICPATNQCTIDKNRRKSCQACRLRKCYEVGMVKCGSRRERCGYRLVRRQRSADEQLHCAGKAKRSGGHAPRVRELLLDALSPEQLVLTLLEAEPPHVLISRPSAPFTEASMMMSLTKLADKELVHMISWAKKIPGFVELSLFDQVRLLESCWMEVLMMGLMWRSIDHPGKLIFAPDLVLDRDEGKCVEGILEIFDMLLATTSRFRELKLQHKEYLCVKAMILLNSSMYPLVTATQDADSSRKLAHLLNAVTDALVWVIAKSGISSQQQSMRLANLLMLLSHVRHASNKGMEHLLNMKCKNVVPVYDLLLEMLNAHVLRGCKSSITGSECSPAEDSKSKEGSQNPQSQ

Regarding `O=C(O)C1(C(=O)O)CCC1.[NH2-].[NH2-].[Pt+2]`, the Potency entry in assay [1], in assay [2], in [3], in [4], in assay [5] and in [6] was “inactive” each time. Further, the Potency result in assay [7], in assay [9], in assay [10], in assay [11], in assay [12] and in [13] was “inactive” throughout. The Potency entry in assay [14], in [15] and in assay [16] was “inactive” throughout. Further, the call in assay [8] was inactive.

Turning to `c1ccc(C(O[C@H]2CCCN(CCc3ccc4c(c3)OCO4)C2)c2ccccc2)cc1`, the Potency entry in assay [1], in assay [2], in assay [3], in assay [4], in [5] and in assay [6] was “inactive” each time. The Potency result in assay [7], in assay [9], in assay [17], in assay [11], in assay [13] and in assay [14] was “inactive” each time. For the same compound, the Potency result in assay [15] and in [16] was “inactive” throughout. Besides, the call in [8] was inactive.

As for `COc1ccc(C(=O)N2CCN(CC(=O)N3CCOCC3)CC2)cc1`, the Potency entry in assay [1], in assay [2], in assay [3], in assay [18], in assay [5] and in [6] was “inactive” each time. Moreover, the Potency entry in [7], in assay [9], in assay [17], in [10], in [11] and in [12] was “inactive” in each case. The Potency entry in [13], in assay [14], in assay [15] and in assay [16] was “inactive” in each case. Also, the call in assay [8] was inactive.

Consider `CCCCCCCCCOS(=O)(=O)O`, for which the Potency entry in assay [1], in [2], in [3], in assay [4], in [5] and in assay [6] was “inactive” in each case. Moreover, the Potency entry in assay [7], in assay [9], in [17], in assay [10], in [12] and in assay [13] was “inactive” each time. The Potency result in [14], in assay [15] and in assay [16] was “inactive” throughout. For the same compound, the compound was called inactive in [8].

As for `CN1C[C@H]2c3ccccc3Oc3ccc(Cl)cc3[C@@H]2C1`, the Potency result in [1], in assay [2], in assay [3], in [4], in [17] and in assay [10] was “inactive” each time. In addition, the Potency entry in assay [13], in [14] and in [16] was “inactive” each time. The PLD induction in assay [18] is 1.39% [at 7.66 µM]. Moreover, the call in assay [8] was inactive.

As to `O=C(Cl)c1cc(C(=O)Cl)cc(C(=O)Cl)c1`, the Potency entry in assay [1], in [2], in assay [3], in assay [4], in assay [5] and in assay [7] was “inactive” each time. The Potency result in assay [9], in [17], in [10], in assay [11], in assay [12] and in assay [14] was “inactive” each time. For the same compound, the Potency result in [15] is “inactive”. In addition, the compound was called inactive in [8]. Also, in assay [16], the Potency was 68.6 µM (active).

On to `C=C(C)C(=O)OCCO`, for which the Potency result in assay [1], in [2], in assay [3], in assay [4], in assay [5] and in assay [7] was “inactive” in each case. For the same compound, the Potency result in [11], in assay [12], in assay [13] and in assay [14] was “inactive” in each case. The call in assay [8] was inactive.

`C=C(C)C(=O)OCC`: the Potency result in assay [1], in assay [2], in assay [3], in assay [4], in assay [7] and in [9] was “inactive” each time. For the same compound, the Potency result in assay [10], in assay [11], in assay [12], in assay [13], in assay [14] and in assay [15] was “inactive” throughout. Further, in [16], the Potency result is “inactive”. Also, in assay [8], the call was inactive.

The values are drawn from PubChem BioAssay (Tox21).
